# Source: PubChem (several laboratories)
# Sampled rows, rich in hits. Any-hit rate of the full collection: about 27%.
# CYP2C9 act – CYP2C9 (human) activation; P11712; hit rate 1.4% among 96,000; activation factor at 5 µM; AID 1024; recombinant CYP2C9, luciferin-H conversion, luminescence; stronger effect = higher value; factor 1 = untreated enzyme, 0 = blocked;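 active = activation factor of 2 or more for CYP2C9 at a 5 µM dose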;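 note: 0 = sulfaphenazole-blocked wells and 1 = vehicle-only wells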
# Target sequence (P11712 whole entry, looked up): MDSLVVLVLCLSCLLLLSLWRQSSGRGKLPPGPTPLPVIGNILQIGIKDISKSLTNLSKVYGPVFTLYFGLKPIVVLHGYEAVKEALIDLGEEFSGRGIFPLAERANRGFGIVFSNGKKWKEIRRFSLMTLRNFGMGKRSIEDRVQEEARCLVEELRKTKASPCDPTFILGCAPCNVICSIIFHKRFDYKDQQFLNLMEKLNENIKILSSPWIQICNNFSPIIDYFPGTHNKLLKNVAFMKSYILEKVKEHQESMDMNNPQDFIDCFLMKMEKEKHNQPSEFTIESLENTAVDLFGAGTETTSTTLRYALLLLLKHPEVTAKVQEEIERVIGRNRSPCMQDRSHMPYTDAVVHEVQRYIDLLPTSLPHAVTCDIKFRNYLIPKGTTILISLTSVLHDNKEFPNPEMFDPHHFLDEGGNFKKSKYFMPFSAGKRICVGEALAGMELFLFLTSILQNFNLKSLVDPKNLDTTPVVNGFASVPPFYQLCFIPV
# CYP2C9 inh – blocks human cytochrome P450 2C9 | P11712 | CYP2C9 Supersomes, luciferin-H conversion, luminescence | inhibition, % at 5 µM | hit rate 20% among 96,000 | AID 777;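 active = blocking of liver enzyme CYP2C9 beyond about 50% at 5 µM, limit read from the data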
# CYP2C19 inh – human CYP2C19 inhibition. AID 778. hit rate 21% among 96,000. inhibition, % at 5 µM. CYP2C19 Supersomes, luciferin-H EGE luminescence, 30 min;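 active = CYP2C19 inhibition above a set limit at 5 µM in the primary screen, cut at about 50% in these data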;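 note: plate controls were negative control wells for no effect and 2.5 mM tranylcypromine positive control for full effect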
# Cav32 inh – human Cav3.2 channel inhibition, primary screen | AID 449739 | B-score at 10 µM | hit rate 4% among 100,000 | O95180 | Cav3.2-expressing cells, Fluo-4 calcium fluorescence FDSS; stronger effect = lower value;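 active = single-dose well whose peak fluorescence ratio is a statistical outlier from its plate by either plate-standardised score or position-corrected B-score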
# CYP2C19 activ – increases human CYP2C19 enzyme activity | P33261 | recombinant CYP2C19, luciferin-H EGE luminescence; stronger effect = higher value; 0 = fully inhibited enzyme, 1 = untreated enzyme | activation factor at 5 µM | 96,000 tested, under 10 active | AID 1025;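 active = activation factor of at least 2 at 5 µM in the primary screen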;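 note: 0 = wells with 2.5 mM tranylcypromine and 1 = vehicle-only wells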
# Active calls of the source: *; / = no result shown.
SMILES,CYP2C9 act,CYP2C9 inh,CYP2C19 inh,Cav32 inh,CYP2C19 activ
CC(=O)Nc1ccc(S(=O)(=O)N(C)CC(=O)OCC(=O)N2CCc3ccccc32)cc1,0.6,36,21,/,0.8
CCOCCn1c(SCc2c(F)cccc2Cl)nc2c1c(=O)[nH]c(=O)n2C,0.9,6,22,0.39,0.8
CCOc1cc(N2CCOCC2)c(OCC)cc1NS(=O)(=O)c1ccc(Cl)s1,0.4,60*,93*,-3.7,0.1
Cc1ccc(CN2C(=O)C3CCCN3c3ccc(S(=O)(=O)N4CCOCC4)cc32)cc1 (stereo unspecified),0.6,43,10,-1.7,0.9
COc1cc(-c2nc3cnccc3n2C)cc(OC)c1OC,1,2,-6,/,1.1
CCOC(=O)c1c(C)n(C)c2ccc(OCC(O)CN3C(=O)c4ccccc4S3(=O)=O)cc12 (stereo unspecified),0.3,73*,43,-1.9,0.6
O=C(Nc1cc(C(F)(F)F)ccc1N1CCOCC1)c1ccco1,1.1,-14,-11,0.4,1.1
Cc1cc(C)c(S(=O)(=O)N2CCN(c3ccc([N+](=O)[O-])c(NCc4ccco4)c3)CC2)c(C)c1,0.5,53*,37,-1.4,0.6
CCOc1ccc(NC(=O)CN(c2cccc(C(F)(F)F)c2)S(C)(=O)=O)cc1,0.3,72*,85*,-3.8*,0.2
CC(C)(C)c1ccc(S(=O)(=O)Nc2cccnc2)cc1,0.9,14,62*,-1.5,0.4
C=CCOC(=O)C1=C[C@H](c2cn(C(C)=O)c3ccccc23)[C@@H](CCCO)[C@H](OCC)O1,/,/,/,-1.1,/
CC(=O)c1cccc(NC(=O)C2C3C=CC(C4CC34)C2C(=O)O)c1 (stereo unspecified),0.9,11,8,0.69,0.9
CCN(CC)C(=O)C1CCN(S(=O)(=O)c2ccc3oc4ccccc4c3c2)CC1,1.8,-75,17,/,0.8
O=S(=O)(NCC(c1cccnc1)N1CCN(c2ccc(F)cc2)CC1)c1ccc(F)cc1 (stereo unspecified),0.3,72*,84*,-3.2,0.2
CN1C(C(=O)NCCc2cccs2)CC2Cn3c(nc4cc(Cl)c(Cl)cc43)C21 (stereo unspecified),/,/,/,0.077,/
N#Cc1nc(Cc2cccc3ccccc23)oc1NCc1ccc(F)cc1,0.1,90*,52*,-2.3,0.5
CC1(C(=O)NC23CC4CC(CC(C4)C2)C3)CC1(Cl)Cl (stereo unspecified),0.9,13,19,0.37,0.8
CCN(CC)C(=O)CN1C(=O)C2CC=C(Cl)CC2C1=O (stereo unspecified),1,-2,1,/,1
CCn1nc2cc(C(=O)NCCc3cccs3)ccc2c1OC,1,4,15,1.1,0.8
O=C(NCCOC(=O)c1ccc(C(=O)OCCNC(=O)c2ccccc2)o1)c1ccccc1,0.2,83*,36,-0.015,0.6
O=C(OCc1nc2ccccc2s1)c1cccc(S(=O)(=O)N2CCOCC2)c1,0.4,65*,60*,-0.47,0.4
Cc1ccc(S(=O)(=O)/N=C(\Sc2ccccc2)c2ccccc2)cc1,0.4,62*,34,-0.65,0.7
CC1(C)Cc2c(c(N3CCOCC3)nc3sc4c(N5CCOCC5)nnnc4c23)CS1,0.2,78*,20,/,0.8
COc1ccc(C2CC(=O)N3CN(c4ccc(C)c(Cl)c4)CSC3=C2C#N)cc1 (stereo unspecified),0,98*,77*,-3.3,0.2
Cc1ccc(OCc2nc(C#N)c(NCCCn3ccnc3)o2)cc1,0.1,91*,99*,-0.22,0
SMILES,CYP2C9 act,CYP2C9 inh,CYP2C19 inh,Cav32 inh,CYP2C19 activ
CCOC(=O)c1c(NC(=O)CSc2nnc(-c3ccccc3)n2CC)sc(C(C)=O)c1C,0,97*,90*,0.037,0.1
CC(C)CC(=O)NC(NC(=S)Nc1sc2c(c1C#N)CCCC2)C(Cl)(Cl)Cl (stereo unspecified),0,100*,53*,-5.3*,0.5
O=C(CSc1nc(N2CCCCC2)nc(N2CCCCC2)n1)N1CCN(c2ccccc2)CC1,0.2,83*,77*,-8.8*,0.2
COc1ccc(CNC(=O)CCOc2ccc(C(C)(C)C)cc2)cc1,0.6,41,14,-1.8,0.9
CCc1nc(-c2ccc(-c3ccc(OC)cc3)nc2OC)no1,/,/,/,-2.2,/
Cc1ccc(S(=O)(=O)N(C)Cc2ccc(-c3nnco3)cc2)cc1,0.8,16,48,/,0.5
COc1ccc(C2C3=C(CC(C)(C)CC3=O)Nc3c2c(=O)[nH]c2nc(C)nn32)cc1 (stereo unspecified),0.9,12,4,0.62,1
COc1ccc(S(=O)(=O)N2CCSC2c2ccc(N)cc2)cc1 (stereo unspecified),0.6,36,97*,0.53,0
O=C(NCc1ccco1)c1cnc2ccccn2c1=O,0.4,55*,2,0.35,1
CCN1CCN(c2nc3c(c(=O)[nH]c(=O)n3C)n2CCSc2nc3ccccc3s2)CC1,0.6,37,7,0.72,0.9
